Experimental data taken from the supplement of paper PMC6411743.
± gives the standard deviation of the averaged measurements. Targets with the largest changes are over-represented here; the source holds about 6,500 in all.

Compound: Nc1ncnc2c1ncn2[C@@H]1O[C@H](COP(=O)(O)OP(=O)(O)OP(=O)(O)O)[C@@H](O)[C@H]1O [adenosine triphosphate]
Experiment: NP40-soluble protein abundance relative to vehicle (solubility fold change) (ratio); higher = more soluble protein in presence of ATP
In short: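 Each value is a fold change relative to the detergent-processed vehicle, calculated per replicate from vsn-normalised intensities. Jurkat crude lysate received eight concentrations (0.1 to 10 mM) for 10 min at room temperature and 3 min at 37 °C, then was solubilised in 0.8% NP40 with benzonase (60 min, 4 °C). The ultracentrifuged supernatant was TMT-labelled and run by LC-MS/MS in three independent experiments.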

Chain of UniProt Q8NI27 (Q8NI27 whole entry, one chain of several): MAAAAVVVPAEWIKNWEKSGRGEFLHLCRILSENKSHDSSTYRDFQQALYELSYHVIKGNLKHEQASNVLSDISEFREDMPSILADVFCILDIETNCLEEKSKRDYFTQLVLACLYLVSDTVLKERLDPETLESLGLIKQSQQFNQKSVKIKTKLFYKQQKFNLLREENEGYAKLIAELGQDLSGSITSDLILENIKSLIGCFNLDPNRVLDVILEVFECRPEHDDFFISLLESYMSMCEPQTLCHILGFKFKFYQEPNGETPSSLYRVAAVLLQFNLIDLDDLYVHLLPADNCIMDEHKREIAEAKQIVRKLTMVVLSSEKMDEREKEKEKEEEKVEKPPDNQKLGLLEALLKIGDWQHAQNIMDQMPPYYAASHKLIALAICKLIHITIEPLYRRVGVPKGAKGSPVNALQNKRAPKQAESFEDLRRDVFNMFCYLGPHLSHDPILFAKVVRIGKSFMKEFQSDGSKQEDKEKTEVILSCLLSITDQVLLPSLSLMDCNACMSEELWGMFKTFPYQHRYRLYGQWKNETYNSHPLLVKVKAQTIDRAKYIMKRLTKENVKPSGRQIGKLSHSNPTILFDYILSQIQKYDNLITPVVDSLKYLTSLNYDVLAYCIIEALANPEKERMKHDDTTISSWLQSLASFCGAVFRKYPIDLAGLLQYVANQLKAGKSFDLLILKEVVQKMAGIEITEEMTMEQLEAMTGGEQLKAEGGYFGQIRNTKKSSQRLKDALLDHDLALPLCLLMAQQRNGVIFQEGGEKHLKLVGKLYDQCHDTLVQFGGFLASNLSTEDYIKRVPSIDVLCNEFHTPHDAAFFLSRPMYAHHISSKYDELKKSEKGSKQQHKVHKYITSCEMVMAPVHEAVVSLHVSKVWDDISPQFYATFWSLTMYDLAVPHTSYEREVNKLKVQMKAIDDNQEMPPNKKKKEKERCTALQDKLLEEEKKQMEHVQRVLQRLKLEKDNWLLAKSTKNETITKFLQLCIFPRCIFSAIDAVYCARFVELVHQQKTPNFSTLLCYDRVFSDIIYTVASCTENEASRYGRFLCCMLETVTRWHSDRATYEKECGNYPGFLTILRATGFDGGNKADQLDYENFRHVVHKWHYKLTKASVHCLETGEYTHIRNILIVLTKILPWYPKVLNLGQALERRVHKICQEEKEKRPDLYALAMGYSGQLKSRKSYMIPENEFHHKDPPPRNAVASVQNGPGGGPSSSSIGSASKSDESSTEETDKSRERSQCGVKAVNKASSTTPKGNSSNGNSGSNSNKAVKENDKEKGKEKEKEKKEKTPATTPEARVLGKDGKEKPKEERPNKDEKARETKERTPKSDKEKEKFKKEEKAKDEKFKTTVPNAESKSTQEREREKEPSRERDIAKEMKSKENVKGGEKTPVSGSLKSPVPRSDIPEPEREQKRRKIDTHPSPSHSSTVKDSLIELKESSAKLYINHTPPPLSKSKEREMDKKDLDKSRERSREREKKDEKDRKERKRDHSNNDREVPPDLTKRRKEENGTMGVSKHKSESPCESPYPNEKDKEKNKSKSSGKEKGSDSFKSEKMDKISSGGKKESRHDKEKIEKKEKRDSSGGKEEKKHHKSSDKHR
Chain of UniProt Q96ME7 (Q96ME7 whole entry, one chain of several): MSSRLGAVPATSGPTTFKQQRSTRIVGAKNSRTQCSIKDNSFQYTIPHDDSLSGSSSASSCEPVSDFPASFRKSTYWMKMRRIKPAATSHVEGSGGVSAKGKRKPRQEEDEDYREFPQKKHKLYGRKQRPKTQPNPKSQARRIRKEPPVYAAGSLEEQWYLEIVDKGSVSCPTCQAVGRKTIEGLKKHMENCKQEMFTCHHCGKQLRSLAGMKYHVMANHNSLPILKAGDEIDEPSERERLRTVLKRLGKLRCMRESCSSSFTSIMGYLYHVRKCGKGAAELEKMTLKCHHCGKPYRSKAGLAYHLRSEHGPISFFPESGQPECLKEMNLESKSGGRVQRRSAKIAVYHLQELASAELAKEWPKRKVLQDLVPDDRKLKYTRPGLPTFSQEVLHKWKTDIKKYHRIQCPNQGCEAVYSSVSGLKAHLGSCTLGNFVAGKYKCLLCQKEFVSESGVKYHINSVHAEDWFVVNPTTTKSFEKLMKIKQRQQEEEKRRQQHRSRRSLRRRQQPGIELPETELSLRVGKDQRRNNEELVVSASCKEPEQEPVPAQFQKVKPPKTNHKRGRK
Chain of UniProt O75165 (O75165 whole entry): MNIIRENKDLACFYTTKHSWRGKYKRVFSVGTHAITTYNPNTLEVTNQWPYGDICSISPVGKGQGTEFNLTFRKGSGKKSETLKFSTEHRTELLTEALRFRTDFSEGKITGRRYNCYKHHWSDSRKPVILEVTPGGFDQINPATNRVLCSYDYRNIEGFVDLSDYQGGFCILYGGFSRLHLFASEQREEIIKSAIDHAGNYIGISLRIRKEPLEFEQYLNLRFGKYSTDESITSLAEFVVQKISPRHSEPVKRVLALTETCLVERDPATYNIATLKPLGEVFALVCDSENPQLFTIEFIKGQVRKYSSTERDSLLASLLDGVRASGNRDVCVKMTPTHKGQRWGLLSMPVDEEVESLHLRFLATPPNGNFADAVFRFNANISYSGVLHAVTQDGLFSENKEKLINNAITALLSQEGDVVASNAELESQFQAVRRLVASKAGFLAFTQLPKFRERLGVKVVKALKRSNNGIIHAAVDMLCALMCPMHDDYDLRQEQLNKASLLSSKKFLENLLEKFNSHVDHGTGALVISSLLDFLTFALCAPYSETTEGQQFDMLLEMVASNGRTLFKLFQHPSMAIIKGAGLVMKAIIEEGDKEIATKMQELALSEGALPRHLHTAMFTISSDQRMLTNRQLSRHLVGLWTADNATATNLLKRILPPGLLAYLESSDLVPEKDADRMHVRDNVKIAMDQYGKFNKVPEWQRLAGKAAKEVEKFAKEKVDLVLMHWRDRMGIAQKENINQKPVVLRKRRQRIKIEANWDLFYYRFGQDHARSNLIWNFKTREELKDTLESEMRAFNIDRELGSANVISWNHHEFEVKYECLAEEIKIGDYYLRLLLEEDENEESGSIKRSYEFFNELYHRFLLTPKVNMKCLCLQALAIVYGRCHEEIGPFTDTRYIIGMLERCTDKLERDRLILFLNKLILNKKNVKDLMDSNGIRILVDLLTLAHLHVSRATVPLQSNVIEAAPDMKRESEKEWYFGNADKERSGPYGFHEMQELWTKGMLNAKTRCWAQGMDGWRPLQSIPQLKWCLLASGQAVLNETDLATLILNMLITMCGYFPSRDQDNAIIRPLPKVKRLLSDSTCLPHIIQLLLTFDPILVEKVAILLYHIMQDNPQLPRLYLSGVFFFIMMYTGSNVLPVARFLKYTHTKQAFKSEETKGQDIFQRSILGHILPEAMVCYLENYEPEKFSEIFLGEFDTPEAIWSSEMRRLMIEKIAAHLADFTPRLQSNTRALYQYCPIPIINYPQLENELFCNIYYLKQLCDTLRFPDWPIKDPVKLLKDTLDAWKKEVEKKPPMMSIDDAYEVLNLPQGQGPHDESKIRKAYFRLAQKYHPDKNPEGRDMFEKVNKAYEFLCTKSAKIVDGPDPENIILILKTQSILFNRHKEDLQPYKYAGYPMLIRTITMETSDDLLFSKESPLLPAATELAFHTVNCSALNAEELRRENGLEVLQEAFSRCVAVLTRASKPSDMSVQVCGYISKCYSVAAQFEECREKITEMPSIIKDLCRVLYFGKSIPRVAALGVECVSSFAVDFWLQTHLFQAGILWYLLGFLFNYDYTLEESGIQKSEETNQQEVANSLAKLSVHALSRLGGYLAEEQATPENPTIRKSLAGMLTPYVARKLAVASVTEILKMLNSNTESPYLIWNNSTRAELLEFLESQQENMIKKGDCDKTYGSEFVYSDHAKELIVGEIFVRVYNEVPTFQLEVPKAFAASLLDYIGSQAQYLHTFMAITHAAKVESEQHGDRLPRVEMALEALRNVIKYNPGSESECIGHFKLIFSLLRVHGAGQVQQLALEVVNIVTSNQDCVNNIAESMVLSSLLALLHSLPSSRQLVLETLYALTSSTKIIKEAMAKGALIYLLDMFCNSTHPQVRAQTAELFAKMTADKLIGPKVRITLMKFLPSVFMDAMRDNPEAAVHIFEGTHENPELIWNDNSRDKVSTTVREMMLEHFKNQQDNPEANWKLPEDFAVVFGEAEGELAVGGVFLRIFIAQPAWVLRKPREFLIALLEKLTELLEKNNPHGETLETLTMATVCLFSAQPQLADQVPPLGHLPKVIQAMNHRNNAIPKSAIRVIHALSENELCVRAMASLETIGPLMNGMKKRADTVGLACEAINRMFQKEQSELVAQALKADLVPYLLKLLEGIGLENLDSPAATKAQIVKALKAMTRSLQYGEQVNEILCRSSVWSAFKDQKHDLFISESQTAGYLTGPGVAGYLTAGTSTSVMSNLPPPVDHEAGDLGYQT
Chain of UniProt O75191 (O75191 whole entry): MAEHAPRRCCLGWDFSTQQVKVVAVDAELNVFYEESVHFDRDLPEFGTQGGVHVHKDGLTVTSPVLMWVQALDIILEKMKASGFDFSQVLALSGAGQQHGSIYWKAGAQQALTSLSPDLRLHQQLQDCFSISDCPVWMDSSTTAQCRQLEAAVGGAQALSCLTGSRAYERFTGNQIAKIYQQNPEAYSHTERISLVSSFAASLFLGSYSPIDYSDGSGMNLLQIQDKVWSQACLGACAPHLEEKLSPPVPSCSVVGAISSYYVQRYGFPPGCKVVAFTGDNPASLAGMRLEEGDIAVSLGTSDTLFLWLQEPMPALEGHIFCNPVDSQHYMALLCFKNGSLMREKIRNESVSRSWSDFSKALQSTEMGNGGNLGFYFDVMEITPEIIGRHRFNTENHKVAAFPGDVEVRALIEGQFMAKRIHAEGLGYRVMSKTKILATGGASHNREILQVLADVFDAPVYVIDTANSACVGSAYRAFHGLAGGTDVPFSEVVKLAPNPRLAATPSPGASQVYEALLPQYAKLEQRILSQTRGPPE
Chain of UniProt O43676 (O43676 whole entry, one chain of several): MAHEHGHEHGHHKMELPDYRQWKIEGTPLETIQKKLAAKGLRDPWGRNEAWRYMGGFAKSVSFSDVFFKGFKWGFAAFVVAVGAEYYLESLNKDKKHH

Target	NP40-soluble protein abundance (concentration: 1mM)	NP40-soluble protein abundance (concentration: 2mM)	NP40-soluble protein abundance (concentration: 4mM)	NP40-soluble protein abundance (concentration: 6mM)	NP40-soluble protein abundance (concentration: 8mM)	NP40-soluble protein abundance (concentration: 10mM)
H7C5U8|Q9P0M9 (UniProt Q9P0M9)	1.12 ± 0.16	0.995 ± 0.22	0.923 ± 0.19	0.944 ± 0.29	0.902 ± 0.19	0.894 ± 0.24
H3BTR4|Q96BT3 (UniProt Q96BT3)	1.32 ± 0.023	1.41 ± 0.13	1.52 ± 0.21	1.72 ± 0.23	1.68 ± 0.17	1.87 ± 0.17
E9PHG5|Q6UW02 (UniProt Q6UW02)	1.11 ± 0.13	1.02 ± 0.16	1.04 ± 0.13	1.02 ± 0.17	1.02 ± 0.1	0.993 ± 0.086
E7EX59|E9PDR0|P05166|P05166-2|E7EUY3 (UniProt P05166)	0.992 ± 0.049	0.971 ± 0.02	0.968 ± 0.012	0.973 ± 0.046	0.998 ± 0.033	0.979 ± 0.03
G3XAG1|Q96ME7|Q96ME7-3 (UniProt Q96ME7)	1.34 ± 0.038	1.407 ± 0.0052	1.58 ± 0.019	1.71 ± 0.061	1.88 ± 0.046	2.06 ± 0.081
B7ZBA0|Q8NI27 (UniProt Q8NI27)	1.52 ± 0.091	1.62 ± 0.074	1.89 ± 0.076	2.09 ± 0.2	2.4 ± 0.17	2.4 ± 0.21
DNAJC13 (UniProt O75165)	1.15 ± 0.024	1.29 ± 0.095	1.3 ± 0.043	1.35 ± 0.12	1.68 ± 0.12	1.73 ± 0.22
UniProt E9PSI1	0.9713 ± 0.0047	0.986 ± 0.015	0.981 ± 0.015	0.939 ± 0.037	0.958 ± 0.044	0.96 ± 0.04
A0A0A0MTB8|Q8NI36 (UniProt Q8NI36)	1.21 ± 0.057	1.37 ± 0.057	1.68 ± 0.13	1.86 ± 0.23	2.12 ± 0.14	2.17 ± 0.17
C9JKQ2|O43676 (UniProt O43676)	0.921 ± 0.053	0.903 ± 0.08	0.867 ± 0.032	0.908 ± 0.048	0.862 ± 0.04	0.868 ± 0.042
SETD1A (UniProt O15047)	0.962 ± 0.038	0.97 ± 0.018	0.979 ± 0.022	0.997 ± 0.044	0.969 ± 0.049	0.997 ± 0.046
F6S7C4|Q8NEM7|Q8NEM7-2|Q8NEM7-3|R4GND2 (UniProt Q8NEM7)	1.09 ± 0.12	1.15 ± 0.1	1.14 ± 0.093	1.12 ± 0.13	1.16 ± 0.093	1.2 ± 0.11
A0A0A0MRR7|P09234 (UniProt P09234)	1.34 ± 0.087	1.39 ± 0.078	1.56 ± 0.062	1.87 ± 0.2	1.83 ± 0.041	1.84 ± 0.1
XYLB (UniProt O75191)	1 ± 0.053	0.986 ± 0.062	0.984 ± 0.097	0.965 ± 0.069	0.99 ± 0.075	0.967 ± 0.053
K7ES61|Q9BYD3 (UniProt Q9BYD3)	1.02 ± 0.079	0.942 ± 0.099	0.907 ± 0.091	0.827 ± 0.14	0.892 ± 0.19	0.895 ± 0.17
